Hits are enriched below; roughly 2.4% of the tested compounds scored in any of these assays.
AmpC nodet inh: Promiscuous and Specific Inhibitors of AmpC Beta-Lactamase (assay without detergent); hit rate 1.8% among 71,000; Potency, µM (series often up to 28.7 µM), for the others: at the top dose activity change, negative = inhibition; P00811; AmpC nitrocefin hydrolysis, absorbance 480 nm, no detergent; further: % of control where 0% means no effect
Target sequence (P00811 whole entry, looked up): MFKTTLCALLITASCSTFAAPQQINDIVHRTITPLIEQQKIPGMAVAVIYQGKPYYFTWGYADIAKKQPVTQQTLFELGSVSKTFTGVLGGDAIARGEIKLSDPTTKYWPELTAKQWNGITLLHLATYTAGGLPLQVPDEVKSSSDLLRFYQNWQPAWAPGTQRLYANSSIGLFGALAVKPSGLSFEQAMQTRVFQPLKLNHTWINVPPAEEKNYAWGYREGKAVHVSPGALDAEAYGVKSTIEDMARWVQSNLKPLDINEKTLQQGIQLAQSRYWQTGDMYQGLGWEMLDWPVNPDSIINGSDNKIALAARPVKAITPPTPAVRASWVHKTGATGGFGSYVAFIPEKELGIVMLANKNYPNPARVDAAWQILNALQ
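AmpC, 20 mM phosphate pH 7.0; 15 min cpd preinc, RT; start with nitrocefin (800 uM stock); A480 kinetic read, 20 s intervals, 4 min. No-enzyme wells = negative control.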
AmpC det inh: Promiscuous and Specific Inhibitors of AmpC Beta-Lactamase (assay with detergent); P00811; purified AmpC, nitrocefin hydrolysis with detergent; Potency, µM (series often up to 28.7 µM), without a hit: top-dose activity change, negative = inhibition; hit rate 0.09% among 71,000; active means well fitted curve in the direction sought with a large enough effect; inconclusive means small, poorly fitted or top-dose-only effect; further: on the % scale 0 is the no-effect control and ±100 the full control effect
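E. coli AmpC (5.3 nM) in 20 mM phosphate pH 7.0 with 0.01% Triton X-100, preincubated 15 min RT with compound; nitrocefin (2 uL of 800 uM stock) hydrolysis followed by 480 nm absorbance every 20 s over 4 min.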
LT uptake inh: qHTS Assay for Anthrax Lethal Toxin Internalization | Cells, anthrax lethal toxin internalization, FRET ratio (460/530) | Potency, µM (doses to about 40 µM), for the others: at the top dose activity change, negative = inhibition, usual class: inhibitors | hit rate 0.67% among 70,000 | AID 912, 2007; further: on the % scale 0 is the no-effect control and ±100 the full control effect; nearly all actives have a fitted effect of over 50% in size
SmPrx2 inh: Schistosoma Mansoni Peroxiredoxins (Prx2) | Schistosoma mansoni peroxiredoxin 2 (Prx2) | AID 448, 2006 | hit rate 0.07% among 65,000 | Potency, µM | S. mansoni Prx2 activity coupled to TGR/GSH (TGR is thioredoxin glutathione reductase), NADPH fluorescence loss, qHTS
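qHTS, coupled TGR/Prx2 format; 15 min compound preincubation at RT; reaction started with H2O2 (2.5 mM aliquot); kinetic NADPH fluorescence decrease, ex 365/em 450 nm.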
* = called active by the depositor; ? = inconclusive; nt = no result given; ! = not active in a repeat; [ ] = dose if it differs, or a comment. Unless noted, the call rests on the fitted dose curve. Potency means the concentration at half of the fitted maximal effect.

SMILES	AmpC nodet inh	AmpC det inh	LT uptake inh	SmPrx2 inh
c1ccc(-c2nnc(N3CCN(c4ccccn4)CC3)c3ccccc23)cc1	39%	-4%	10µM*	>57
Cc1ccc(OCC(O)CN2CCN(Cc3ccc4c(c3)OCO4)CC2)c(C)c1 (configuration not stated)	92%	-4%	?	>57
CCOC(=O)CN1C2=NCCN2c2ccccc21	-6%	-3%	0%	>57
CCCCSc1c(C)c2cc3c(cc2[nH]c1=O)OCO3	16µM*[single pt active]	-4%	nt	>57
COc1ccc2c(CC(=O)Nc3ccc(OC)c(NS(=O)(=O)c4ccc(F)cc4)c3)coc2c1	?	-3%	10µM*	>57
CCN1CCN(C(=O)N[C@H](C(=O)N[C@@H]2C(=O)N3[C@@H]2SC(C)(C)[C@@H]3C(=O)O)c2ccccc2)C(=O)C1=O	?	?	-1%[3.58 µM]	>57
CC1=C(C(=O)OC(C)C)C(c2cccnc2)n2ncnc2N1 (configuration not stated)	4µM*[single pt active]	8%	26%	>57
COCCn1c(=O)c(-c2cn(C)c3ccccc23)nc2cnc(Oc3cccc(Cl)c3)nc21	2%	2%	1%	>57
O=C(c1cccc(F)c1)N1CCC2(CC1)CCN(c1ccncc1)CC2	5%	-2%	?	>57
Nc1c(S(=O)(=O)O)cc(Nc2ccc(Nc3nc(Cl)nc(Nc4ccc(S(=O)(=O)O)cc4)n3)c(S(=O)(=O)O)c2)c2c1C(=O)c1ccccc1C2=O	-35%	13µM*	?	>57
CC1(C)S[C@@H]2[C@H](NC(=O)[C@H](C(=O)O)c3ccsc3)C(=O)N2[C@H]1C(=O)O	4µM*	5µM*	0%[3.58 µM]	>57
NS(=O)(=O)C[C-]1C=C[CH]([Sb-]([Cl])([Cl])([Cl])([Cl])[Cl])C=C1.c1ccncc1 (configuration not stated)	4%[5.75 µM]	-4%[5.75 µM]	1%[8 µM]	?
CCC1CCCCN1S(=O)(=O)c1ccc(C(=O)Nc2nnc(-c3cccs3)o2)cc1 (configuration not stated)	13µM*	-8%	?	>57
O=C(C1CC(c2ccc(F)cc2)=NO1)N1CCc2ccccc2C1 (configuration not stated)	4µM*[single pt active]	12%	?	>57
COc1ccc(OC)c(NC(=O)c2nnn(Cc3ccc(Br)cc3F)c2N)c1	3.2µM*[single pt active]	13%	?	?
CC(C)c1ccc2oc(-c3cc(N)ccc3O)nc2c1	-7%	-2%	13µM*	nt
CCOC(=O)C1CCCN(c2c(N3CCN(C4CCCCC4)CC3)c(=O)c2=O)C1 (configuration not stated)	59%	9%	-12%	>57
O=C(c1ccco1)N1CCC2(CC1)CCN(C(c1ccccc1)c1ccccc1)CC2	73%	-2%	11%	>57
CCc1nnc(NC(=O)CSc2nnc(COc3ccccc3C)o2)s1	13µM*[single pt active]	-3%	-2%	>57
Nc1cccc(C(F)(F)F)c1	-7%	-3%	-5%	nt
CN1CCN(c2ncnc3ccc(-c4ccccc4C#N)cc23)CC1	45%	5%	?	>57
Cc1nc2c3ccccc3n(CC(=O)c3ccc(F)cc3)c(=O)n2n1	4µM*[single pt active]	14%	?	>57
O=C(c1ccc(NC2=NC3CS(=O)(=O)CC3S2)cc1)N1CCN(C(=O)c2ccco2)CC1 (configuration not stated)	4µM*[single pt active]	12%	-5%	>57
CCc1ccccc1S(=O)(=O)Cc1ccc(C(=O)NCc2ccc3c(c2)OCO3)o1	4µM*[single pt active]	6%	?	>57
CCOC(=O)CN1C(=O)C(=O)c2cccc(C)c21	4µM*[single pt active]	8%	-10%	>57
SMILES	AmpC nodet inh	AmpC det inh	LT uptake inh	SmPrx2 inh
Cc1ccc(NC(=O)CSc2nnc(Cn3c(=O)sc4ccccc43)n2C)cc1Cl	4µM*[single pt active]	8%	5%	>57
COc1cccc(Nc2ncc3nc(CCc4ccccc4)c(=O)n(Cc4cccs4)c3n2)c1	-10%	-1%	?	>57
COc1ccc(C(=O)N2CCC[C@@]3(CCN(c4ccccc4)C3)C2)cc1	118%	3%	-1%	>57
COc1cccc(C(c2nnnn2CCc2ccccc2)N2CCN(c3ccccc3)CC2)c1OC (configuration not stated)	54%	0%	?	>57
CO/N=C(/C(=O)N[C@@H]1C(=O)N2C(C(=O)O)=C(COC(N)=O)CS[C@H]12)c1ccco1	0.01µM*	0.025µM*	-6%	nt
CC[C@H]1CN2CC[C@@H]1C[C@@H]2[C@H](O)c1ccnc2ccccc12	1%	2%	-14%	>57
CNc1sc(C(=O)c2cccs2)c(N)c1-c1nc2ccccc2s1	13µM*[single pt active]	-2%	?	>57
CCc1ccc(-c2cn(-c3nc(C)cc(C)n3)c(=N)o2)cc1	19%	12%	13µM*	>57
CC(=O)c1ccc(OCC(O)CN2CCCC(C)C2)cc1 (configuration not stated)	3.2µM*[single pt active]	14%	9%	>57
CN1CCN(c2ncnc3ccc(-c4ccccc4C(F)(F)F)cc23)CC1	126%	10%	13µM*	>57

Screening data as filed in PubChem.
